Test [1] concerns Zika virus NS2B-NS3 protease. Nature of the test: Primary screen GU AMC qHTS for Zika virus inhibitors (AID 1347154).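 Also: 0% = no-inhibitor control and -100% = no-enzyme control; nearly all actives have a fitted effect of over 70% in size.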 In a few lines:
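Unlinked Zika NS2B hydrophilic domain–NS3 protease complex at 25 nM in 10 mM Tris-HCl pH 8.0, 0.01% Tween 20, with an AMC peptide substrate. Fluorescence change (340/450 nm) over 15 min at room temperature, normalized to controls, fitted to 4-parameter Hill.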

Test [2] addresses Estrogen receptor (Homo sapiens) (UniProt P03372). Nature of the test: qHTS assay for small molecule antagonists of estrogen receptor alpha signaling (AID 588513; active = well fitted curve in the direction sought with a large enough effect in the signal ratio, with a control signal flat, not every such curve was filed as active; the % refers to the signal ratio; also: potency is read from the fitted curve at half-maximal effect). In a few lines: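 ER-alpha-UAS-bla GripTite HEK 293 cells in 2% charcoal/dextran-treated FBS medium; compounds titrated (1:2, duplicate), then stimulated with 0.5 nM 17-beta-estradiol for 18 h at 37C. CCF4 beta-lactamase fluorescence; Hill-fit IC50 and efficacy.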

The target is the same in test [3]. As to the kind of experiment: qHTS assay for small molecule agonists of estrogen receptor alpha signaling (AID 588514; calls by dose curve;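 also: 0% = vehicle only and 100% = reference agonist; nearly all actives have a fitted effect of over 70% in size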). The method in brief:
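Cells were plated at 5000/well, incubated 4 hrs at 37 C, dosed with compound titration series, incubated 18 hrs at 37 C, loaded with CCF4 dye for 2 hrs at RT, then fluorescence was read.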
Background: In qHTS, concentration-response curves come from the screen itself.

The target in test [4] is Androgen receptor (Homo sapiens) (UniProt P10275). Nature of the test: qHTS assay for small molecule agonists of androgen receptor signaling (AID 588515; active = well fitted curve in the direction sought with a large enough effect in the signal ratio, with a control signal flat; the % refers to the signal ratio; also: % is scaled to controls: 0 for no effect and ±100 for the full control effect). The following applies: AR-UAS-bla HEK293, beta-lactamase ratio, agonist 16 h; stronger effect = higher value. In a few lines: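 EC50 and efficacy came from Hill fits of titrations (up to 92 uM) normalized to 30 nM R1881 as 100% and DMSO as 0%. Compound exposure was 16 h at 37 C on AR-UAS-bla HEK293 cells, with a 405/460/530 nm CCF4 fluorescence read.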
Androgen receptor (Homo sapiens), sequence (P10275 whole entry, looked up): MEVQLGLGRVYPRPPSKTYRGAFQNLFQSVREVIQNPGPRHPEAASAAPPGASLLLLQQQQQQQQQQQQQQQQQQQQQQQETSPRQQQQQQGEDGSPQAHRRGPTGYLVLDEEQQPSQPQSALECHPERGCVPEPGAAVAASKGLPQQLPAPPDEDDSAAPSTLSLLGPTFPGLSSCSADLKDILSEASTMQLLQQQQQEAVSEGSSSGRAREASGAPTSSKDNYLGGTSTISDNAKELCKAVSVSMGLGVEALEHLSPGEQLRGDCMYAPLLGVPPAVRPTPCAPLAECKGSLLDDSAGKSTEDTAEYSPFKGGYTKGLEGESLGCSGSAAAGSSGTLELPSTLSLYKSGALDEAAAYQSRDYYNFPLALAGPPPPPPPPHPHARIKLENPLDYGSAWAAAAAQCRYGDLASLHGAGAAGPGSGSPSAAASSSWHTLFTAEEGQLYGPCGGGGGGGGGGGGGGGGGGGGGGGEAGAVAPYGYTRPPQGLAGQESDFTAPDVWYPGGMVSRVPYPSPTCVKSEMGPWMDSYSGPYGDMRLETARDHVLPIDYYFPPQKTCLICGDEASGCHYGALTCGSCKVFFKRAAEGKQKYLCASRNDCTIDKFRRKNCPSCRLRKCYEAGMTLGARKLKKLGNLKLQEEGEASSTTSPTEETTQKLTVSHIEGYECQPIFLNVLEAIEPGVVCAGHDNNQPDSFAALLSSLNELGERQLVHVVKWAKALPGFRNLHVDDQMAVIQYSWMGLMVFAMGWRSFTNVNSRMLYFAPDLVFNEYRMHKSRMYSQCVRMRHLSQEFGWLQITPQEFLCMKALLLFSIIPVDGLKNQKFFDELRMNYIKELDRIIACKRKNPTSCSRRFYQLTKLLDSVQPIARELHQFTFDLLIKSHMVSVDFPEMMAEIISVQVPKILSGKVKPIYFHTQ

In test [5] the target is Glucocorticoid receptor (Homo sapiens) (UniProt P04150). As to the kind of experiment: qHTS assay for small molecule agonists of glucocorticoid receptor signaling (AID 588532; active = well fitted curve in the direction sought with a large enough effect in the signal ratio, with a control signal flat; the % refers to the signal ratio;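 also: 100% = dexamethasone at 0.1 µM and 0% = DMSO only wells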). The settings on record: HeLa MMTV-bla, beta-lactamase ratio, agonist, 18 h; stronger effect = higher value; percent of dexamethasone control, DMSO zero. In a few lines: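 HeLa GRE-bla reporter cells; 18 h compound exposure at 37 C; 2 h CCF4 loading at room temperature; fluorescence at 460 and 530 nm; EC50 by Hill equation.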
Glucocorticoid receptor (Homo sapiens), sequence (P04150 whole entry, looked up): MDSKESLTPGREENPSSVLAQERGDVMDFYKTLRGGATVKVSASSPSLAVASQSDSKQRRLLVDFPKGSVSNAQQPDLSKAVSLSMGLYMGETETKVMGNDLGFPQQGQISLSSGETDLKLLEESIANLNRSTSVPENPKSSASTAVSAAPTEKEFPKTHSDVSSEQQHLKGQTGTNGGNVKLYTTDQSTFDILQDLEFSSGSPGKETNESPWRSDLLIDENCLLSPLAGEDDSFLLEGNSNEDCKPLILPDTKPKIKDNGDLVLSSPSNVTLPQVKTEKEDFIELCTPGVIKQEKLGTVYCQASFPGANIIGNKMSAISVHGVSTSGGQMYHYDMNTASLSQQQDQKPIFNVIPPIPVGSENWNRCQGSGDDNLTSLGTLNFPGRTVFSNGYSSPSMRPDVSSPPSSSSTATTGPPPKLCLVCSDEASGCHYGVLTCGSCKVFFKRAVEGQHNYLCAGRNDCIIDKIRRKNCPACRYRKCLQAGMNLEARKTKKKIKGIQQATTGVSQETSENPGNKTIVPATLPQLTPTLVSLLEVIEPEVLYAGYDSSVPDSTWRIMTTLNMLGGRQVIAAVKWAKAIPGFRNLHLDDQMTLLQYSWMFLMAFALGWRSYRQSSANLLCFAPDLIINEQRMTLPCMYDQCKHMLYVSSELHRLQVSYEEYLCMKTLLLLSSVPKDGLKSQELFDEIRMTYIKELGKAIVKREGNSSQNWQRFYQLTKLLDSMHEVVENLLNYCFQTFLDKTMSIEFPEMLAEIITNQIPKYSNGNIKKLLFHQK

For test [6] the target is unchanged. As to the kind of experiment: qHTS assay for small molecule antagonists of glucocorticoid receptor signaling (AID 588533; active = well fitted inhibition curve with a large enough effect in the signal ratio, with a control signal flat, not every such curve was filed as active; the % refers to the signal ratio; also: % is scaled to controls: 0 for no effect and ±100 for the full control effect). The method in brief:
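Antagonist-mode qHTS: compound titrations added to GRE-bla HeLa cells, then dexamethasone 2 nM final; 18 h, 37 C. CCF4 FRET fluorescence normalized to dexamethasone and DMSO; IC50 from Hill fit.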

The target in test [7] is Peroxisome proliferator-activated receptor gamma (Homo sapiens) (UniProt P37231). Nature of the test: qHTS assay for small molecule agonists of peroxisome proliferator-activated receptor gamma signaling (AID 588536; active = well fitted curve in the direction sought with a large enough effect in the signal ratio, with a control signal flat, not every such curve was filed as active; the % refers to the signal ratio;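 also: 0% = DMSO basal wells and 100% = rosiglitazone at 2 µM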). The method in brief: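 Test agents, titrated, stimulated HEK293 UAS-bla cells overnight (16 h, 37 C). Substrate CCF4 was then added for two hours at room temperature before fluorescence reading.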
Peroxisome proliferator-activated receptor gamma (Homo sapiens), sequence (P37231 whole entry, looked up): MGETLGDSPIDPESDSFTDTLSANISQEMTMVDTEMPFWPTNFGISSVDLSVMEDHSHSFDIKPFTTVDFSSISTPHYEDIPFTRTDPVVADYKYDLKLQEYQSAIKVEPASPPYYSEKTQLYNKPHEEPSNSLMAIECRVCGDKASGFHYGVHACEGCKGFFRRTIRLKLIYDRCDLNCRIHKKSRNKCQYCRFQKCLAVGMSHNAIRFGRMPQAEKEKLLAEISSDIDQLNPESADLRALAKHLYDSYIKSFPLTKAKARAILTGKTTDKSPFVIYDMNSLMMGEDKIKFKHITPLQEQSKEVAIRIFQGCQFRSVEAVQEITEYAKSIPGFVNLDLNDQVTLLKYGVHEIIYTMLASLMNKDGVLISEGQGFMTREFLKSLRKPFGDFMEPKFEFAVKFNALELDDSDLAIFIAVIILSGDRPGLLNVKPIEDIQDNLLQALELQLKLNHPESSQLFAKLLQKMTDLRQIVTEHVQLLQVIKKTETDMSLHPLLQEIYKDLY

For test [8], the target named is Vitamin D3 receptor (Homo sapiens) (UniProt P11473). As to the kind of experiment: qHTS assay for small molecule agonists of vitamin D receptor signaling (AID 588543; calls by dose curve;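 also: 0% = DMSO basal and 100% = reference agonist control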). In a few lines: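 VDR-UAS-bla HEK293T cells, 2000/well, 2% charcoal-stripped FBS; compound titration 16 h at 37 C; CCF4 beta-lactamase ratio read. Normalized to 50 nM 1-alpha,25-dihydroxyvitamin D3 (100%) and DMSO; Hill fit gives EC50, efficacy.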

A short description of test [9]: qHTS assay for small molecule agonists of the antioxidant response element (ARE) signaling pathway (AID 651741; active = well fitted activation curve with a large enough effect in the signal ratio; the % refers to the signal ratio; also: potency is read from the fitted curve at half-maximal effect). The method in brief:
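CellSensor ARE-bla HepG2 cells (2,000/well) carrying ARE-driven beta-lactamase, exposed 16 h at 37 C. LiveBLAzer B/G FRET substrate added for 2 h at room temperature; fluorescence intensity read.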

The nature of test [10]: qHTS assay for environmental chemicals that activate the Aryl hydrocarbon Receptor (AhR) signaling pathway (AID 651777). Also: % of control where 0% means no effect; nearly all actives have a fitted effect of over 15% in size. The following applies: 1A2-DRE human hepatoma cells, luciferase, 24 h; stronger effect = higher value. In a few lines:
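Human hepatoma 1A2-DRE cells stably carrying a DRE/CYP1A2 promoter–luciferase reporter, 1,200 cells/well, exposed to compound 24 hr at 37 C. Luciferase read by One-Glo luminescence after 30 min at room temperature; increased signal marks AhR activation.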

A short description of test [11]: qHTS assay for cell viability of HEK293 cells (AID 743288). Also: potency is read from the fitted curve at half-maximal effect; nearly all actives have a fitted effect of over 50% in size. The following applies: ATP luminescence (CellTiter-Glo), 18 h; max response: stronger effect = lower value. In a few lines:
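Parental HEK293 cells, 2,000 per well, preincubated at least 5 h at 37 C, then exposed to compounds in DMSO for 18 h at 37 C. Viability by CellTiter-Glo ATP luminescence after 30 min at room temperature.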

Test [12] in a line: qHTS to identify inhibitors of the type 1 interferon - major histocompatibility complex class I in skeletal muscle: primary screen against the NCATS Mechanism Interrogation Plate v5.0 (MIPE) Libary (AID 1347411).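 Also: plate controls were vehicle for no effect and reference inhibitor for full effect; nearly all actives have a fitted effect of over 65% in size.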 The method in brief:
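Luminescence from HiBiT-tagged endogenous HLA-B*08:01 served as the MHC class I read-out. CRISPR-engineered C25cl48 human myoblasts received 4.0 ng/ml IFN-beta plus compound for 24 hrs, with an 11-point, 1:3 series topping at 46 uM final.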

The nature of test [13]: Primary qHTS for small molecule stabilizers of the endoplasmic reticulum resident proteome: Secreted ER Calcium Modulated Protein (SERCaMP) assay (AID 1508630). Also: % is scaled to controls: 0 for no effect and ±100 for the full control effect. The method in brief:
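GLuc-SERCaMP-expressing SH-SY5Y cells, pretreated 16 h with compound, are challenged with thapsigargin to empty ER calcium stores; after 4 h, coelenterazine is added directly to the medium and luminescence is imaged.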

A short description of test [14]: Primary qHTS for inhibitors of nuclear receptor binding SET domain protein 2 (NSD2) in an isogenic RCH-ACV NSD2 p.E1099K mutant (9B) (AID 1645876). Also: % is scaled to controls: 0 for no effect and ±100 for the full control effect; nearly all actives have a fitted effect of over 70% in size.
A short description of test [15]: Primary qHTS for inhibitors of nuclear receptor binding SET domain protein 2 (NSD2) in an RCH-ACV wild type WT cells (2C) (AID 1645877). Also: % is scaled to controls: 0 for no effect and ±100 for the full control effect; nearly all actives have a fitted effect of over 70% in size.
Test [16] deals with Glutathione peroxidase 1 (Homo sapiens) (UniProt P07203). As to the kind of experiment: Primary qHTS Assay for Inhibitors of Recombinant Selenoprotein Glutathione Peroxidase 1 (GPX1) (AID 1845191). Also: % is scaled to controls: 0 for no effect and ±100 for the full control effect; nearly all actives have a fitted effect of over 65% in size. In a few lines: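 GR-coupled assay: compounds preincubated 30 min at room temperature with GPX1, then reaction started with CHP; final 10 nM GPX1, 1 mM GSH, 0.5 mM CHP, 0.5 mM NADPH, 100 nM GR, 0.01% BSA, pH 7.5 Tris buffer. NADPH fluorescence (340/450 nm) read at 0 and 15 min.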
Glutathione peroxidase 1 (Homo sapiens), sequence (P07203 whole entry, looked up): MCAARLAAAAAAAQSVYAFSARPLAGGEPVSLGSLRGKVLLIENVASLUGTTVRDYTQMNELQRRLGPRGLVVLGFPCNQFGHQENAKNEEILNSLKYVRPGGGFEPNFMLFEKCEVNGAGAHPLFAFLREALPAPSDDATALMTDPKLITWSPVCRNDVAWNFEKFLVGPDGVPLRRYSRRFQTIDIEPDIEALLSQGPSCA

The target of test [17] is Phospholipid hydroperoxide glutathione peroxidase GPX4 (Homo sapiens) (UniProt P36969). Nature of the test: Primary qHTS Assay for Inhibitors of Recombinant Selenoprotein Glutathione Peroxidase 4 (GPX4) (AID 1845192). Also: series mostly up to about 50 µM; % is scaled to controls: 0 for no effect and ±100 for the full control effect; nearly all actives have a fitted effect of over 65% in size. The following applies: outcome: dose series up to 50 µM unless noted. The method in brief: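 GR-coupled assay: recombinant GPX4 preincubated 30 min with compound at room temperature; final 200 nM GPX4, 1 mM GSH, 0.5 mM cumene hydroperoxide, 0.5 mM NADPH, 100 nM GR, 0.01% BSA, pH 7.5 Tris. NADPH fluorescence (340/450 nm) read at 0 and 15 min.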
Phospholipid hydroperoxide glutathione peroxidase GPX4 (Homo sapiens), sequence (P36969 whole entry, looked up): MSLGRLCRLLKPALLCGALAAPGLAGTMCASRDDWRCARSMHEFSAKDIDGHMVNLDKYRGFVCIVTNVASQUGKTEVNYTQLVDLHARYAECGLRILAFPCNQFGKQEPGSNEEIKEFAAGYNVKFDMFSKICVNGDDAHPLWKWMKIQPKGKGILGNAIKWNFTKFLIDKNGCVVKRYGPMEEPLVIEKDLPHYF

Test [18] can be described thus: qHTS drug screen for cell cycle checkpoint inhibitors in PARPi-resistant BRCA-mutant ovarian cancer cell lines. (AID 1963452; calls by dose curve). The settings on record: PEO1/OlaR viability, CellTiter-Glo luminescence, 96 h, stronger effect = lower value. The method in brief: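 PEO1, PEO4 and PEO1/OlaR ovarian cancer cells, 600 per well, exposed 96 h at 37C to a dilution series. Viability read by CellTiter-Glo luminescence, normalized to DMSO and empty wells; activity summarized as Z-AUC.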

Test [19] concerns the target Nuclear receptor subfamily 1 group I member 2 (Rattus norvegicus) (UniProt Q9R1A7). As to the kind of experiment: qHTS assay for small molecule activators of the rat pregnane X receptor (rPXR) signaling pathway (AID 651751; call rule not given here; also: 0% is about no effect). The following applies: rPXR reporter cells, luciferase (One-Glo), 24 h.
Test [20] addresses Cytochrome P450 2D6 (Homo sapiens) (UniProt P10635). As to the kind of experiment: Cytochrome P450 family 2 subfamily D member 6 (CYP2D6) small molecule antagonists: luciferase biochemical (cell-free) qHTS assay (AID 1645840; active = well fitted curve in the direction sought with a large enough effect in the repeat runs; an effect the other way counts as inactive or inconclusive; also: potency is read from the fitted curve at half-maximal effect; nearly all actives have a fitted effect of over 55% in size). The method in brief: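 P450-Glo luminescent screen: recombinant CYP2D6 enzyme–proluciferin substrate mix preincubated with compound 10 min at room temperature, then NADPH regeneration added for 1 h at room temperature. Detection reagent added for 20 min; luciferin light read as relative luminescence units.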

The target in test [21] is Cytochrome P450 2C9 (Homo sapiens) (UniProt P11712). As to the kind of experiment: Cytochrome P450 family 2 subfamily C member 9 (CYP2C9) small molecule antagonists: luciferase biochemical (cell-free) qHTS assay (AID 1645842; active = well fitted curve in the direction sought with a large enough effect in the repeat runs; an effect the other way counts as inactive or inconclusive; also: potency is read from the fitted curve at half-maximal effect; nearly all actives have a fitted effect of over 55% in size). The method in brief:
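Luminescence, after 20 min with luciferin detection reagent, reflected CYP2C9 turnover during a 1 h NADPH-driven reaction at 37C. Enzyme-substrate mix contained 0.4% bovine serum albumin and was preincubated with compound 10 min at room temperature.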

Test [22] in a line: Confirmatory screen GU Rhodamine qHTS for Zika virus inhibitors qHTS (AID 1347157). The method in brief: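 Buffer 10 mM Tris-HCl pH 8.0, 0.01% Tween 20. Unlinked protease 25 nM; compound preincubation 15 min, RT, protected from light. Substrate Rhod110, 1.5 microM; ~15% conversion in 15 min.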
Test [23] is described as follows: Confirmatory screen NINDS Rhodamine qHTS for Zika virus inhibitors (AID 1347161).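 Also: purified Zika NS2B-NS3 protease with linked NS2B cofactor domain and Rhodamine110 peptide substrate; series mostly up to about 110 µM; plate controls were no-inhibitor control for no effect and no-enzyme control for full effect; nearly all actives have a fitted effect of over 60% in size.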 In a few lines: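 Single-chain NS2B-NS3 protease, 25 nM, pH 8.0; compounds preincubated 15 min. Activity: Rhodamine110 release from 1.5 microM substrate over 15 min, room temperature, data fitted to 4-parameter Hill.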
Test [24] in a line: Tertiary RLuc qRT-PCR qHTS assay for Zika virus inhibitors (AID 1347169). Also: top concentration of the series differs between compounds; % is scaled to controls: 0 for no effect and ±100 for the full control effect; nearly all actives have a fitted effect of over 55% in size. The method in brief:
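Vero cells (1,000/well) infected with recombinant ZIKV-RLuc (Cambodian) at MOI 1-2 after compound addition, 48-72 hrs at 37 degrees C. Live-cell Renilla luciferase substrate added; luminescence read after 1-1.5 hrs.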

[25] abbreviates: measured here: PEO1 parental Z-AUC.

Results filed as inconclusive are left out. Activity calls are given as the source filed them. Unless noted, calls follow the shape of the dose curve; as a rule, active = well fitted curve in the direction sought with a large enough effect; inconclusive = small, poorly fitted or top-dose-only effect, or another doubt; inactive = no such curve, though single readings can be large; an effect the other way counts as inactive or inconclusive.

Estrogen receptor (Homo sapiens), sequence (P03372 whole entry, looked up): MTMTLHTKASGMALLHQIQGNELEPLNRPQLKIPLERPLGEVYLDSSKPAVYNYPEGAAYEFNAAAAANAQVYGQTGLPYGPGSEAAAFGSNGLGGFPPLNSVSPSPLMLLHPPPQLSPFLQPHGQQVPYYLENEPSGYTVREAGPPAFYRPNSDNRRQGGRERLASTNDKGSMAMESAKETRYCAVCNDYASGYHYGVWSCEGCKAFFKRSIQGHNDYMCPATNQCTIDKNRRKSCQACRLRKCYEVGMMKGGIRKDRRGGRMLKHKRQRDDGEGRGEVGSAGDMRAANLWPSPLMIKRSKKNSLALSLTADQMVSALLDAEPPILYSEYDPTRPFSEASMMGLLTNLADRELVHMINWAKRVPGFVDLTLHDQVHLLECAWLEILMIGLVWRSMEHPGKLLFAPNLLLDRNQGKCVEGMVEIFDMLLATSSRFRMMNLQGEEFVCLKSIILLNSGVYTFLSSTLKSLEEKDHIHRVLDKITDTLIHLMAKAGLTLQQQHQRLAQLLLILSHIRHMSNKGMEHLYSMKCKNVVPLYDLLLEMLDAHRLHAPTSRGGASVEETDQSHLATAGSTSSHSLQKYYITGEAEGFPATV
Cytochrome P450 2D6 (Homo sapiens), sequence (P10635 whole entry, looked up): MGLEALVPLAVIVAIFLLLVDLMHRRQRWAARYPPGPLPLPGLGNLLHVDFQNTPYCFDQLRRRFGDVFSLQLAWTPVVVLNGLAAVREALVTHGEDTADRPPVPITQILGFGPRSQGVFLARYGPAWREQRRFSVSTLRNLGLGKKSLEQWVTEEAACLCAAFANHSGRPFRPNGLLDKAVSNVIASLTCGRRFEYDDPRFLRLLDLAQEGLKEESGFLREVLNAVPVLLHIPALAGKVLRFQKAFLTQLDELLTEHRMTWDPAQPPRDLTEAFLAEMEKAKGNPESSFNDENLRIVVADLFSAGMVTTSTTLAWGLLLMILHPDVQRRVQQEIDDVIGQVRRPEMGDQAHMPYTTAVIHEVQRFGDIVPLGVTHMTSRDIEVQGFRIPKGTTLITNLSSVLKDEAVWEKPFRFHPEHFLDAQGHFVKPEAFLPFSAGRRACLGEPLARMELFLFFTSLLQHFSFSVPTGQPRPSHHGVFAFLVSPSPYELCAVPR
Nuclear receptor subfamily 1 group I member 2 (Rattus norvegicus), sequence (Q9R1A7 whole entry, looked up): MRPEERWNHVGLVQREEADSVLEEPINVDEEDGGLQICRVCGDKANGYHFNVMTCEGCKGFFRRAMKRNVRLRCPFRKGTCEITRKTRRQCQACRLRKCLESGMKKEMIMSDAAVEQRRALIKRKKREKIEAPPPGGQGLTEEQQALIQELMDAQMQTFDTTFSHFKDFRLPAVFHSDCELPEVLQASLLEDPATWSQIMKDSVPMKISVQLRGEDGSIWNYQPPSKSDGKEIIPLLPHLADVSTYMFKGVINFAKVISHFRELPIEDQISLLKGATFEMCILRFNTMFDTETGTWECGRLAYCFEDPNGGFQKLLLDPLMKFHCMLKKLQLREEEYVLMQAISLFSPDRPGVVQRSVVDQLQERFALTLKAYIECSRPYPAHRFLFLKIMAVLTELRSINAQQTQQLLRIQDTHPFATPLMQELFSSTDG
Cytochrome P450 2C9 (Homo sapiens), sequence (P11712 whole entry, looked up): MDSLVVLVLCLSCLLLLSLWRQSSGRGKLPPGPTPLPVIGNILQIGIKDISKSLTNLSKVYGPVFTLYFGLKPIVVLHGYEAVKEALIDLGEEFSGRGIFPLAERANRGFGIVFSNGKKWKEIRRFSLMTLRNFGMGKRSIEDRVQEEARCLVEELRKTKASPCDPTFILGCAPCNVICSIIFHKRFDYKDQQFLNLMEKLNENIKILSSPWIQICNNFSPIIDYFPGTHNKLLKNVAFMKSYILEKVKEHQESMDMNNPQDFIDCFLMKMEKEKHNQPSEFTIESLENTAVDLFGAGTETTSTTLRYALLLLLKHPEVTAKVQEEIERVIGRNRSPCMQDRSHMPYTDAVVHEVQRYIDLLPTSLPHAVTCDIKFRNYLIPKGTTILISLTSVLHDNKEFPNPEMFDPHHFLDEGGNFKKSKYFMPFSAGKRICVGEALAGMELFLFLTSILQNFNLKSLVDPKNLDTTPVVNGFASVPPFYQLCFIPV

Take `O=C(O)C1CC(CCCP(=O)(O)O)CCN1` (configuration not stated): the Potency result in test [1] is “inactive”.
In the case of `CC[C@@H]1Cn2c(c3nc(-c4cc(Cl)cc(Cl)c4Cl)nc-3n(C)c2=O)N1`, in [1], the Potency entry was “inactive”.
As to `C/C=C1/C(=O)C[C@@H]2[C@H]3CCC4=CC(=O)CC[C@]4(C)[C@@H]3CC[C@]12C`, the Potency result in [1] was “inactive”.
As for `C=C1O[C@@](CO)(n2cnc3c(N)ncnc32)[C@H](O)[C@@H]1O`, the Potency result in test [1] was “inactive”.
Take `Clc1ccc(-c2nc3sccn3c2/C=N/OCc2ccc(Cl)c(Cl)c2)cc1`: the Potency in test [2] was 20 µM [inhibitor] (active); in test [9] it was 24.3 µM (active); in test [11], 50.1 µM (active). For the same compound, the outcome in test [3], in test [6], in [7] and in [8] was inactive. In addition, the activation in test [4] is -9.11% (inactive); in test [5], 2.87% (inactive); in [10], 3.66% (inactive). The Potency result in test [1], in test [12], in test [13], in test [14], in [15] and in test [16] was “inactive” in each case. Besides, the Potency entry in test [17] is “inactive”. Besides, the Z-AUC in test [18] was 1.14 (inactive); in [18] (setting [25]) it was 1.09; in test [18] (measured here: PEO4 Z-AUC) it was 1.23. Also, the max response in test [19] was 6.54% (inactive).
With `C=C1/C(=C\C=C2/CCC[C@]3(C)C([C@H](C)CCCC(C)(C)O)CC[C@@H]23)C[C@@H](O)C[C@@H]1O` (some centres not stated), in [1], the activity change, negative = inhibition is 14.5% [at 6.83 µM] (inactive).
Turning to `N#C/C(=C(/N)Sc1ccc(N)cc1)c1ccccc1C(F)(F)F`, the Potency result in [1], in test [12], in [13], in test [16] and in [17] was “inactive” in each case. Besides, the Potency in test [20] was 16.9 µM (active); in [21], 9.52 µM (active). Moreover, the Z-AUC was -0.578 (inactive) in test [18], -0.277 in test [18] (setting [25]) and -0.614 in test [18] (measured here: PEO4 Z-AUC).
With `Cc1cc(=O)c2c(O)c3c(O)cc(O)c4c5c(O)cc(O)c6c(O)c7c(=O)cc(C)c8c1c2c(c34)c(c65)c78`, the Potency result in test [1], in test [22], in test [23], in test [24] and in [13] was “inactive” each time.
On to `CCCCC[C@H](O)CC[C@H]1[C@H](O)CC(=O)[C@@H]1CCCCCCC(=O)O`, for which the activity change, negative = inhibition in test [1] is 15.4% [at 6.83 µM] (inactive).

For the origin of these results see PubChem BioAssay (NCATS).
